From PubChem
sEH inhibitor: blocks human soluble epoxide hydrolase activity. inhibition, % at 2 µM. actives 0.34% (n = 91,000). recombinant human sEH enzymatic activity assay; in the data active = inhibition above about 80%
Target sequence (P34913 whole entry, looked up): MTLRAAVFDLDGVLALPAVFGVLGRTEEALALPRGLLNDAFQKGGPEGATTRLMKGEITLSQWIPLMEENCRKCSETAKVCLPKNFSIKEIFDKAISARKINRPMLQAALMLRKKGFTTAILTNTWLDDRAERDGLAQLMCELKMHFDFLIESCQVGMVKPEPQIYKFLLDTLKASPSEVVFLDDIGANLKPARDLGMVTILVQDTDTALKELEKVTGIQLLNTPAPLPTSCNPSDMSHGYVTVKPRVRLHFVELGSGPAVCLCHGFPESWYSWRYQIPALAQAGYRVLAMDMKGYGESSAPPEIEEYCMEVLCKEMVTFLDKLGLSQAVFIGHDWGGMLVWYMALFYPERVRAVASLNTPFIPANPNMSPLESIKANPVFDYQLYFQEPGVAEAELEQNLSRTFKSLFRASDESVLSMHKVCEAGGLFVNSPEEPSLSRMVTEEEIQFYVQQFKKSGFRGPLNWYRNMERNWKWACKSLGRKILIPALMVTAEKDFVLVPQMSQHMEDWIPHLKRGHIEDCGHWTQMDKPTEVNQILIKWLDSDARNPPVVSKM
sEH act: soluble epoxide hydrolase (human) activation. P34913. purified human sEH enzymatic activity, activator screen. activation, % at 2 µM. actives 0.04% (n = 91,000). AID 717; in the data active = activation above about 37%
CYP2C19 inh: blocks human cytochrome P450 2C19; P33261; CYP2C19 Supersomes, luciferin-H EGE luminescence, 30 min; inhibition, % at 5 µM; actives 21% (n = 96,000);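 active = CYP2C19 inhibition above a set limit at 5 µM in the primary screen, cut at about 50% in these data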;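 note: plate controls were negative control wells for no effect and 2.5 mM tranylcypromine positive control for full effect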
CYP2C9 activ: CYP2C9 (human) activation; actives 1.4% (n = 96,000); activation factor at 5 µM; P11712; recombinant CYP2C9, luciferin-H conversion, luminescence; active compounds read high; factor 1 = untreated enzyme, 0 = blocked;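 active = activation factor of 2 or more for CYP2C9 at a 5 µM dose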;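 note: 0 = sulfaphenazole-blocked wells and 1 = vehicle-only wells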
CYP2C9 inh: human CYP2C9 inhibition; CYP2C9 Supersomes, luciferin-H conversion, luminescence; inhibition, % at 5 µM; actives 20% (n = 96,000); AID 777;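 active = blocking of liver enzyme CYP2C9 beyond about 50% at 5 µM, limit read from the data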
CYP2C19 act: cytochrome P450 2C19 (human) activation; P33261; recombinant CYP2C19, luciferin-H EGE luminescence; active compounds read high; 0 = fully inhibited enzyme, 1 = untreated enzyme; activation factor at 5 µM; 96,000 tested, under 10 active; AID 1025;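 active = activation factor of at least 2 at 5 µM in the primary screen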;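 note: 0 = wells with 2.5 mM tranylcypromine and 1 = vehicle-only wells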
Starred values were filed as active, the others as inactive; · = not tested or not shown. The list is not random: actives were taken first. Their share in the collection is about 27%.

SMILES | sEH inhibitor | sEH act | CYP2C19 inh | CYP2C9 activ | CYP2C9 inh | CYP2C19 act
CC1=C(C(=O)NC(C)c2ccc3c(c2)OCCO3)C2(CCC(C)CC2)OC1=O (stereo unspecified) | 1.3 | -1.6 | · | · | · | ·
COc1cc(C(=O)N(C)c2nnc(-c3cccnc3)s2)cc(OC)c1OC | -4.3 | 3.8 | 0.9 | 1.1 | -7.3 | 1
COc1ccc(CCNC(=O)NC2CCCCC2)cc1OC | 63.6 | -63.0 | 81.6* | 1 | 0.7 | 0.2
O=[N+]([O-])c1ccccc1/C=N/Nc1nccnc1Cl | 10.4 | -7.8 | 27.6 | 1 | -2.7 | 0.7
Brc1ccc2ncnc(Nc3ccc(N4CCOCC4)cc3)c2c1 | 4.3 | -2.3 | 9.9 | 1.1 | -7.8 | 0.9
Cc1nn(C)c(C)c1NS(=O)(=O)c1ccccc1 | -9.7 | 9.7 | 27.2 | 0.9 | 7.3 | 0.7
O=C(Cn1c(=O)oc2cc(S(=O)(=O)N3CCCC3)ccc21)Nc1ccc(C(F)(F)F)cc1 | 38.5 | -37.6 | -2.2 | 0.7 | 26.9 | 1
COCC(=O)OCC(=O)Nc1cc(C(C)(C)C)nn1-c1ccccc1 | -2.5 | 2.6 | -14.6 | 0.9 | 9.0 | 1.1
O=c1c2ccccc2nc(SCc2cn3ccsc3n2)n1-c1ccccc1F | -4.0 | 2.0 | 77.2* | 0 | 98.7* | 0.2
CN(C1CCCCC1)S(=O)(=O)c1ccc(-n2cnnn2)cc1 | 0.7 | -0.6 | 99.7* | 0.7 | 25.4 | 0
COc1cc(NC(=O)c2ccco2)ccc1NC(=O)c1ccccc1Cl | -0.3 | 4.2 | 51.2* | 0.3 | 71.6* | 0.5
COc1ccc2c(c1)CC(C1(O)C(=O)Nc3ccccc31)C2=O (stereo unspecified) | 0.4 | 0.7 | 82.9* | 0.8 | 18.0 | 0.2
C=CC(=O)Nc1ccc(Br)cc1 | -1.4 | 1.9 | -7.2 | 1 | 0.5 | 1.1
Cc1ccc(S(=O)(=O)NCc2ccco2)c(C)c1C | 9.8 | -8.8 | 56.0* | 3.5* | -254.5 | 0.4
Cc1c(CCO)c(=O)n(C)n1C(=O)c1ccc(F)cc1 | 3.3 | -2.7 | 26.3 | 1 | 2.2 | 0.7
O=C(c1ccc(F)cc1)N1CCC(O)(c2cccnc2)CC1 | 1.0 | -1.5 | 69.1* | 0.8 | 22.0 | 0.3
CCn1c2ccccc2c2cc(N=C3SC(CC(=O)Nc4ccccc4)C(=O)N3C)ccc21 (stereo unspecified) | -1.8 | -1.2 | 36.6 | 0.1 | 87.1* | 0.6
CCCCOC1(c2ccccc2)OC(=O)c2ccccc21 (stereo unspecified) | -5.6 | 6.4 | 55.0* | 0.4 | 61.2* | 0.4
CCn1c(C(=O)NC(C)c2ccc3c(c2)OCCO3)cc2sccc21 (stereo unspecified) | 36.3 | -33.9 | 9.5 | 0.7 | 32.9 | 0.9
O=C(CSCc1ccc(Cl)cc1)N/N=C/c1ccccc1 | 49.6 | -48.5 | 86.0* | 0.4 | 59.6* | 0.1
O=C(C/C=N\OCc1c(Cl)cccc1Cl)Oc1ccc(Cl)cc1Cl | -4.2 | 3.0 | 7.7 | 1.1 | -11.3 | 0.9
Cc1ccc(NC(=S)N2CCC(c3nc4ccccc4s3)CC2)cc1C | -10.1 | 13.4 | 0.1 | 0.9 | 9.3 | 1
CCOC(=O)Nc1ccc(OC)cc1S(=O)(=O)N1CCCCC1 | 18.8 | -16.7 | 62.8* | 1.1 | -7.5 | 0.4
COc1ccccc1N1CCN(C(=O)C2CCN(S(=O)(=O)N3CCOCC3)CC2)CC1 | 5.4 | -3.6 | -3.1 | 1.1 | -13.4 | 1
CCOC(=O)C1=C(CSc2nccn2C)NC(=O)NC1c1ccc2c(c1)OCO2 (stereo unspecified) | 0.5 | -4.7 | 88.4* | 0.6 | 40.9 | 0.1
SMILES | sEH inhibitor | sEH act | CYP2C19 inh | CYP2C9 activ | CYP2C9 inh | CYP2C19 act
Cc1cc(C)cc(NC(=S)N2CCC(c3nc4ccccc4s3)CC2)c1 | 7.4 | -4.7 | -1.3 | 1 | -2.4 | 1
CCn1c(-c2ccsc2)nc2c1c(=O)[nH]c(=O)n2Cc1ccccc1 | · | · | 51.5* | 0.8 | 21.7 | 0.5
CC1CC1C(=O)OCC(=O)NCc1ccc(Cl)cc1Cl (stereo unspecified) | 10.7 | -10.9 | 99.5* | 0.7 | 29.7 | 0
Cc1sc2ncn(CC(=O)OCC(=O)NC(C)(C)C)c(=O)c2c1C | -18.2 | 16.2 | 26.2 | 0.6 | 36.2 | 0.7
CCCCCOC(=O)C1=C(C)N(C)C(=O)NC1c1cc(Br)c(O)c(OC)c1 (stereo unspecified) | -6.3 | 4.5 | 59.4* | 0.3 | 69.8* | 0.4
COc1ccc(Br)cc1/C=C/C(=O)Nc1c(C)cccc1C | 5.3 | -3.6 | 36.1 | 2.1* | -105.5 | 0.6
Cc1ccc(S(=O)(=O)c2c(C)nn(C(C)(C)C)c2OC(=O)c2ccc(Br)o2)cc1 | -19.3 | 16.7 | 69.8* | 0 | 95.1* | 0.3
CN1CCc2c(sc3c2c(=O)n(-c2ccccc2)c2nnc(SCc4ccc(Cl)cc4)n32)C1 | -6.9 | 7.1 | -7.4 | 0.9 | 9.0 | 1.1
O=C(NCCCn1ccnc1)C(Cc1ccc([N+](=O)[O-])cc1)N1C(=O)c2ccccc2C1=O (stereo unspecified) | -5.7 | 11.6 | · | · | · | ·
O=C(COC(=O)COc1ccccc1Cl)Nc1ccccc1OC(F)F | -14.8 | 16.2 | 9.1 | 0.8 | 18.9 | 0.9
CCCN(C(=S)Nc1ccccc1)C1CCS(=O)(=O)C1 (stereo unspecified) | -0.5 | 0.9 | 1.6 | 1 | -2.4 | 1
c1ccc(N2CCN(c3ncnc4scc(-c5cccs5)c34)CC2)cc1 | 15.6 | -17.7 | 95.7* | 0 | 97.3* | 0
Clc1ccccc1-c1nnc2sc(-c3ccccn3)nn12 | -35.5 | 37.7* | · | · | · | ·
COCCNC(=O)c1onc(CSc2ccc(Cl)cc2)c1C(=O)O | -6.4 | 12.8 | 43.2 | 0.8 | 22.8 | 0.6
O=C(CN1CCN(Cc2ccccc2)CC1)Nc1ccc(Cl)cn1 | 1.8 | 0.6 | 9.3 | 0.8 | 15.1 | 0.9
CC/C(=N\NC(=O)CSCc1ccccc1Br)c1ccc2c(c1)OCCO2 | -2.8 | 2.0 | -11.4 | 1 | -0.6 | 1.1
CCOC(=O)C(C)On1c(SC(C)C(=O)OCC)nc2ccccc2c1=O (stereo unspecified) | -9.1 | 6.9 | · | · | · | ·
Cc1noc(C)c1COc1ccc(C(=O)OC(C)C(=O)Nc2ccc(N3CCOCC3)cc2)cc1 (stereo unspecified) | -9.4 | 13.1 | 8.8 | 0.8 | 18.7 | 0.9
COC(=O)c1ccccc1NC(=O)CN(C)S(=O)(=O)c1ccc(OC)c(C)c1 | -4.2 | 2.3 | 99.6* | 1.1 | -14.2 | 0
CC(C)CC(C(=O)NCC1CCCO1)N(C(=O)Cn1nnc(-c2ccc(F)cc2)n1)c1ccccc1F (stereo unspecified) | -6.5 | 8.7 | 8.4 | 0.6 | 43.0 | 0.9
CCN(CC)CCCN1C(=O)C(O)=C(C(=O)c2ccco2)C1c1cc(OC)ccc1OC (stereo unspecified) | · | · | -23.7 | 1.2 | -16.4 | 1.2
O=C(NCc1ccccc1)c1c(F)c(F)c(F)c(F)c1F | -15.4 | 14.4 | 23.5 | 1.1 | -9.0 | 0.8
